Tau fibril ThT: qHTS for Inhibitors of Tau Fibril Formation, Thioflavin T Binding | Microtubule-associated protein tau (Homo sapiens), P10636 | recombinant tau K18 P301L, heparin-induced fibrillization, ThT fluorescence | Potency, µM (top dose mostly 57.4 µM), without a hit: at the top dose activity, negative = inhibition, actives largely listed as inhibitors | 270,000 tested, 2.1% active | AID 1460, 2008; note: potency is the fitted concentration of half-maximal effect; nearly all actives have a fitted effect of over 55% in size
Target sequence (P10636 561-689 P618L limits assumed): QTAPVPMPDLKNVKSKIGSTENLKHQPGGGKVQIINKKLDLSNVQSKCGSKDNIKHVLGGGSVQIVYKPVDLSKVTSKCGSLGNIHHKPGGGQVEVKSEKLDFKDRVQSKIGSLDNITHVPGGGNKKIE
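Fibril formation assay: tau K18 P301L at 15 uM with trace Alexa 594 label, heparin inducer 20 uM, pH 7 sodium acetate buffer, 37 C for 6 hr; endpoint ThT signal.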
Sfp inh: qHTS Assay for Inhibitors of Bacillus subtilis Sfp phosphopantetheinyl transferase (PPTase) | Biochemical Sfp PPTase activity, qHTS | Potency, µM, for inactives: largest response in the series, negative = inhibition, actives largely listed as inhibitors | 310,000 tested, 3.5% active;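 note: the enzyme is Sfp with the accession as filed and its product quenches rhodamine fluorescence; potency is the fitted concentration of half-maximal effect; 0% = enzyme reaction without inhibitor and -100% = no enzyme wells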
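Step 1, compound plus 15 nM Sfp-PPTase, 15 min, room temperature. Step 2, add rhodamine-CoA (5 uM) and BHQ-2-YbbR (12.5 uM). Step 3, read 525/598 nm fluorescence at 0 and 30 min.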
Tau FP inhib: qHTS for Inhibitors of Tau Fibril Formation, Fluorescence Polarization. Microtubule-associated protein tau (Homo sapiens), P10636. K18 P301L tau heparin fibrillization, Alexa594 FP, 6 h. Potency, µM (titrated, usually from 57.7 µM), for the others: at the highest dose activity, negative = inhibition, hits mostly inhibitors. 280,000 tested, 0.39% active; note: potency is the fitted concentration of half-maximal effect; nearly all actives have a fitted effect of over 55% in size
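Recombinant K18 P301L […], labeled with Alexa 594 at 0.24 uM over 15 uM unlabeled; heparin inducer 20 uM final; 37 C, 6 hr; FP endpoint.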
Coupling enz: qHTS Assay for Inhibitors of Fructose-1,6-bisphosphate Aldolase from Giardia Lamblia: Coupling assay counterscreen. coupling enzyme system counterscreen, AmpLite Red fluorescence. 290,000 tested, 0.67% active. activity change, negative = inhibition, % at 58.2 µM, hits read low; in the data active = activity change below about -30%
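Counterscreen lacking aldolase: glyceraldehyde-3-phosphate coupling-enzyme reagent preincubated 10 min at RT with compound (at 57.5 uM final), then substrate/coupling system with AmpLite Red added; fluorescence read at 525/598 nm after 20 min RT.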
G9a inh: qHTS Assay for Inhibitors of Histone Lysine Methyltransferase G9a; Histone-lysine N-methyltransferase EHMT2 (Homo sapiens), Q96KQ7; G9a H3K9 monomethylation, AlphaScreen, 2 h; Potency, µM (doses to about 102 µM), without a hit: top-dose activity, negative = inhibition, actives largely listed as inhibitors; 350,000 tested, 8.8% active; AID 504332, 2011; note: potency is the fitted concentration of half-maximal effect; nearly all actives have a fitted effect of over 75% in size
Target sequence (Q96KQ7 913-1193 limits assumed): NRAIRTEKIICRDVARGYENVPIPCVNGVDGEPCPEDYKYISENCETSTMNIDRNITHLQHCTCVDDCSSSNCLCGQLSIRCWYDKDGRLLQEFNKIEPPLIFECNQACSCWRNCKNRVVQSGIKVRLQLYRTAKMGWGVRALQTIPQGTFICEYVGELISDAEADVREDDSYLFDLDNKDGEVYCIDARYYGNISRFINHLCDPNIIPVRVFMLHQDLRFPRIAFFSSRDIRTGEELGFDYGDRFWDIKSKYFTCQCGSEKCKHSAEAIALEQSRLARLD
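Enzyme 20 nM + cpd, 15 min RT; add b-H3K9 pep 500 nM / SAM 20 uM; 2 h RT; anti-H3K9me1 Ab 0.5 ug/mL + SA donor / anti-rabbit acceptor beads 20 ug/mL each, 10 min; AlphaScreen read.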
Tau fluor cs: Counterscreen qHTS for Inhibitors of Tau Fibril Formation, Fluorescence Polarization | Potency, µM (top dose mostly 57.7 µM), for inactives: top-dose activity change, negative = decrease | 280,000 tested, 0.93% active | AID 1463, 2008 | tau K18 P301L (four-repeat tau fragment) Alexa594 fluorescence, heparin fibrillization; note: potency is the fitted concentration of half-maximal effect; nearly all actives have a fitted effect of over 55% in size
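Human K18 P301L tau (15 uM unlabeled plus 0.24 uM Alexa 594-labeled, final) in 100 mM sodium acetate pH 7 was mixed with compound and 20 uM heparin and incubated 6 hr at 37 C.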
Active calls of the source: *; ? = inconclusive; / = not tested or not shown; ! = not active in a repeat; [ ] = another dose, or the depositor's remark. Compounds with a hit are over-represented: about 11% of the library has one in this group of screens. Unless noted, calls come from the whole dose curve; as a rule, active = well fitted curve in the direction sought with a large enough effect; inconclusive = small, poorly fitted or top-dose-only effect, or another doubt; inactive = no such curve, though single readings can be large; an effect the other way counts as inactive or inconclusive. Unless noted, % is set by controls: 0 for no effect and ±100 for the full control effect.

SMILES | Tau fibril ThT | Sfp inh | Tau FP inhib | Coupling enz | G9a inh | Tau fluor cs
COC(=O)C1(C)C=C2C(=C(C)C(=O)C2C)CN1 (configuration not stated) | -10% | 7% | 0% | -6 | / | -6%
O=c1[nH]c(O)c(N=Nc2cc(C(F)(F)F)ccc2Cl)c(=O)[nH]1 | -12% | 22% | 6% | 7 | -1% | 2%
c1cc2c(cc1CCNC1C3CC4CC(C3)CC1C4)OCO2 (configuration not stated) | -6% | -5% | -4% | -5 | 25µM* | -4%
CCCCCCCCCCCCCCCC[N+](C)(C)C | ? | 45µM*! | ? | 3 | 8.9µM*! | -7%
CC1(C)OC(c2ccccc2)=C/C(=C/C=C2C(=O)NC(=S)NC2=O)O1 | -1% | 40µM* | ? | -2 | 10µM* | ?
Cc1c2ccncc2c(C)c2c1[nH]c1ccccc12 | 11µM* | 22µM* | 5% | -30*! | 21µM*! | ?
CCOc1ccc(-c2cn3c(n2)sc2cc(C(=O)N4CCCC(C)C4)ccc23)cc1 (configuration not stated) | ? | / | -3% | / | 16%[59 µM] | -24%
Cc1ccc2c(c1)C1CN(C)CCC1N2C(=O)c1cccs1 (configuration not stated) | / | -3% | -4% | 2 | 9% | -7%
CN(C)[C@@H]1C(=O)C(C(N)=O)=C(O)[C@@]2(O)C(=O)C3=C(O)c4c(O)cccc4[C@@](C)(O)C3[C@H](O)C12 (some centres not stated) | / | / | / | / | 4.5µM* | /
CCCCC(CC)CNCC(O)c1ccccc1 (configuration not stated) | -3% | -4% | -4% | 0 | 25µM* | -3%
C/C(=N\N1CCCCCC1)c1c(O)n(C)c(=O)n(C)c1=O | 0% | 24% | -1% | -1 | 17%[12.7 µM] | -1%
N[C@@H](Cn1cc(I)c(=O)[nH]c1=O)C(=O)O | -6% | ? | -1% | 1 | 35µM* | -3%
COc1ccc(N=Nc2c(O)[nH]c(=S)[nH]c2=O)cc1 | 2.8µM* | -27% | -4% | 3 | ? | -10%
C=CCn1c(O)c(C(CC)=NCCc2ccccc2)c(=O)[nH]c1=O | -14% | 4% | -3% | 0 | -10% | -12%
O=c1c2ccccc2nc(CN2CCCCCC2)n1-c1ccc(F)cc1 | -12% | -5% | -2% | -1 | 28µM* | -1%
C=CCn1c(-c2ccc([N+](=O)[O-])cc2)n[nH]c1=S | ? | -10% | -2% | 5 | 5.6µM* | -4%
N#CC1(c2ccccc2)CCN(C2CC(=O)N(c3ccc(F)cc3)C2=O)CC1 (configuration not stated) | -7% | -6% | -3% | 2 | / | -10%
CN(C)C(=O)Oc1cccc([N+](C)(C)C)c1 | 7% | 7% | -5% | 1 | -8%[59 µM] | -6%
O=c1[nH]c(=O)n(CC2CCCO2)c(O)c1/C=C1\C=Nc2ccccc21 (configuration not stated) | ? | -20% | ? | -1 | 1.3µM* | -25%
CCCCCSc1cc(O)c(C(CNC)C(C)C)cc1OC (configuration not stated) | -6% | -14% | 11% | 0 | 11µM* | -16%
C[C@@H](CO)NC(=O)[C@@H]1C=C2c3cccc4[nH]cc(c34)C[C@H]2N(C)C1 | ? | 21% | ? | -18 | / | ?
C[C@H](NC(=O)[C@@H](N)Cc1ccc(O)cc1)C(=O)N[C@@H](Cc1ccccc1)C(=O)N[C@@H](Cc1ccccc1)C(N)=O | 6% | -8% | -4% | / | 19%[59 µM] | 4%
NC[C@@H]1O[C@H](OC2[C@@H](CO)O[C@@H](OC3[C@H](O)[C@H](N)C[C@H](N)[C@H]3OC3O[C@H](CO)[C@@H](O)[C@H](O)[C@@H]3N)[C@H]2O)C(N)[C@H](O)[C@@H]1O (some centres not stated) | / | 12% | / | / | 23%[59 µM] | /
CN1C(=O)N(C)C(=O)C2(Cc3ccccc3N3CCOCC32)C1=O (configuration not stated) | -10% | 20% | -14% | 0 | -3%[12.7 µM] | -6%
O=C(Cc1ccccc1)N1CCN(Cc2cccc(Cl)c2)CC1 | / | -18% | / | -4 | 21%[0.501 µM] | /
SMILES | Tau fibril ThT | Sfp inh | Tau FP inhib | Coupling enz | G9a inh | Tau fluor cs
CC(=O)[C@@H]1CC[C@H]2[C@@H]3CC[C@@H]4CC(=O)CC[C@]4(C)[C@H]3CC[C@]12C | -8% | 8% | -1% | / | 26%[59 µM] | -11%
O=C1NC(=O)C(=Cc2ccc(-c3ccccc3[N+](=O)[O-])o2)C(=O)N1 | / | 22µM* | 1% | 1 | / | -7%
CCN(CC)C(=O)c1ccc(NC(=O)c2cccc(S(=O)(=O)N3CCN(Cc4ccccc4)CC3)c2)cc1 | / | / | / | / | 10%[12.7 µM] | /
O=c1[nH]c(=S)[nH]c(O)c1N=Nc1ccc2c(c1)OCCO2 | 2.2µM* | ? | -13% | 0 | ? | -18%
NC(=O)O | / | 12% | / | 1 | / | /
O=C(Oc1ccc2cc(Br)ccc2c1)N1CCCCCC1 | ? | 2% | 5% | 7 | 53%[59 µM] | -16%
CCCCCCCC/C=C\CCCCCCCC(=O)OC[C@@H](COP(O)(O)=S)OC | / | ? | / | 7 | / | /
O=c1[nH]c(=O)n(-c2ccc(F)cc2)c(O)c1/C=C1\C=Nc2ccccc21 | / | -1% | / | -2 | -3% | /
CSc1ccc(CN2CCN(C(=O)COc3ccc(C)cc3)CC2)cc1 | ? | -12% | 8% | -2 | 10µM* | -2%
CCN(CC)P(=S)(c1c(C)nc2ccccn12)c1c(C)nc2ccccn12 | -6% | 50µM* | 1% | 1 | 14µM* | 2%
CCOc1cccc(=NC2CCCCC2)c2c(C)n(C)c(C)c12 | 13µM* | -6% | 0% | -7 | 50µM* | -4%
COc1ccc(N2C(=O)/C(=C/c3ccc(OC)c(OC)c3)C(=O)NC2=S)cc1 | / | -94% | / | 0 | / | /
CC(C)c1ccc(NC(=O)c2ccc(F)c(S(=O)(=O)N3CCc4ccccc4C3)c2)cc1 | -6% | / | ? | / | -3%[59 µM] | -23%
CC1CCCC(C2(O)C(=O)Nc3ccccc32)C1=O (configuration not stated) | 0% | -12% | 0% | 3 | 1.8µM* | 6%
CCN1CCN(Cc2cc(C(C)(C)C)c(O)c(C(C)(C)C)c2)CC1 | ? | ? | 4% | 0 | 2µM* | -18%
Cc1ccc2[nH]c(=S)n(-c3cccnc3)c(=O)c2c1 | / | -3% | 2% | 0 | 45µM* | 2%
COc1ccc(N(C)C(=O)Cn2c(=O)oc3ccccc32)c(OC)c1 | / | 5% | / | -4 | 45µM* | /

From PubChem BioAssay
